The full ranking holds about 33,000 sequences; the median of “E-score (-0.5 to 0.5)” is about -0.0034, and the highest 2% start at about 0.25. Many of the other results were omitted from the sample, so the highest values are more common in it than they were.
The sequences below were run against T1, Yap3 (UniProt P38749) (assay: PBM E-score (8-mer binding enrichment) (E-score (-0.5 to 0.5)); higher = stronger / more preferred TF binding). Conditions: protein concentration: 100 nM; construct: GST-full length.
T1 sequence: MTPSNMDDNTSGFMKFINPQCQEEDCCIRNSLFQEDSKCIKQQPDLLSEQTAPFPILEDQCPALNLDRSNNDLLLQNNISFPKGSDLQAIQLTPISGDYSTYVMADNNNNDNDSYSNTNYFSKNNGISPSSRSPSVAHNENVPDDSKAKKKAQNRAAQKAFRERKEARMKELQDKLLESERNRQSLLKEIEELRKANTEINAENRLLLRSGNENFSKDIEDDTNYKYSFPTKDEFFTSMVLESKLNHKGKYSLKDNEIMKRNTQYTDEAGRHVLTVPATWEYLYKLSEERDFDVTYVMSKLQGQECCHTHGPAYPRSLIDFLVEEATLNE
Procedure, shortened: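 Each ungapped eight-base word and its reverse complement, pooled, received an E-score from the Universal PBM Analysis Suite. Underlying scans, normalised with masliner, recorded fluorescent anti-GST bound to GST-tagged yeast transcription factors. These were applied at about 100-200 nM to universal all-10-mer Agilent arrays double-stranded by primer extension.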

Sequence	PBM E-score
ATGAGTAA	0.284
TCTCAGCA	0.0139
AATATATC	0.157
AAAGTGCT	0.0686
GTGACTCA	0.0409
GACTGTCC	-0.203
AAGAGAGG	-0.163
GCAAAGAA	0.0916
AAGGCCAC	-0.143
CCATAATA	0.214
GTATTAGA	0.217
CCAGTGGC	-0.168
GTGCGAGA	0.0126
AAGTACTT	-0.202
ACGTAACG	0.208
GGACATGA	-0.0945
AACAATTC	0.106
ATACAGGG	0.14
GTTACAAA	0.225
CAGAGAAA	0.278
GGGCCACC	-0.256
GCGGTAGA	0.00783
TAATTGCA	0.195
ACGGAGAT	-0.0531
TGGCCACA	-0.0477
GCAACCCA	-0.11

Sequence	PBM E-score
ACAGGTCG	-0.0506
ATTATTCG	0.274
CACTGCTA	0.025
ATTAATCA	0.287
AACTATAC	0.0711
CCGAGCGC	0.00891
AAAACTAA	0.298
CGATCGTA	0.126
ATTACAGG	0.268
ATTAGTCA	0.42
GGGTAGAC	-0.216
CAGTAATA	0.307
AGAACGAA	0.233
AACTAGGT	0.154
AATAGAAG	0.0527
GTAATACA	0.273
AAATATAG	0.117
GGTTTATA	0.0813
GCAAATCC	0.156
AATAGATC	0.08
GCTATTAC	0.137
CCCATTAA	-0.108
TATAACAA	0.265
GAACAAAA	0.346
AATGCATG	0.188
AAAATTGC	0.0358

Sequence	PBM E-score
TAACGATA	0.261
CTGATTTA	0.14
AAAAGTAG	0.105
CTTATTAA	0.339
AATATCTA	0.0725
GCAAAACC	-0.0668
AAGTTATT	0.174
ATTACTCG	0.23
ACAAGGAT	0.113
ATACTACA	0.28
ATAATTTC	0.17
ACATTACT	0.213
CCTATTAA	0.0368
ACCAATAG	-0.0827
AGATCTAC	0.0426
TAAAAAAA	0.0893
AATGAGAT	0.266
CCAGCAGA	-0.17
AATATGAA	0.279
GATAAATA	0.233
AATACACG	0.0582
CATAAGAA	0.21
CGACGTCA	0.0828
AATGTAAA	0.231
AATAGCTA	0.0193
AAAATCTA	0.0549

Sequence	PBM E-score
CGTTCATA	-0.0126
ATTTTAAA	0.282
CTCGCGAC	0.068
CCAACAGC	0.0293
AATGCAAC	0.104
GTTAACAA	0.205
ACTACGTC	-0.0702
AATCGAAA	0.0602
CTAATTAG	0.347
ATTACAGC	-0.046
ATAACACA	0.273
AGTGCGCG	-0.0557
TAGTATGA	0.255
CTGCTGGA	-0.158
CAAAGTCA	0.0697
CCATTACG	0.0884
AAGCGCTA	0.0946
CCATAATC	0.144
AATTACCC	0.107
CTTGGTGC	-0.023
CCTAGTCA	0.0001
ATTTTTTG	0.226
CATTATCG	0.129
AGCCCGCA	-0.123
ATCGACTC	-0.161
CGTTTCCA	0.105

Sequence	PBM E-score
GTTTGTCA	0.133
GGGTAAAA	0.258
CTCGTCGA	-0.0244
GGACAGCA	-0.0442
AATTTGAT	0.0887
GATGATTA	0.0319
AATATTTC	0.154
CCTCAGGC	-0.249
AAATATCA	0.187
ATTTAATC	0.212
AGATCTAT	-0.115
AAACTGCT	-0.156
ACCTTATC	0.0868
CGAGTTGA	0.0975
AATCAATC	0.139
CGAATTTC	0.298
ATCGACAT	0.0988
ATAATGTA	0.292
AATCGAAG	0.256
TCATTCGA	0.195
GTATATAA	0.217
CCTGATTA	0.18
AATAATGT	0.233
CAATCGGC	-0.0271
TGACTGCA	-0.167
ACAAATTA	0.242

Sequence	PBM E-score
GCGACAAA	0.0655
GTTAATGA	0.133
ACCTAGTA	-0.119
TCCGCAAA	0.0357
AAGCGCTC	-0.0695
AGCCGTGC	-0.233
CATGGGCA	-0.0447
AAATTCCA	0.269
CTTTACGA	-0.0493
AAATTTCC	0.125
GAAAAATA	0.114
ACATATTG	0.11
GCCCGTAC	-0.155
ATTTAACA	0.195
CATATAAA	0.183
AATGCGAC	0.106
GCGCGCTA	0.257
CAGTATGA	0.143
CCACCAGC	-0.0909
TAATACTA	0.367
CACAGCAA	0.103
AATTTATG	0.252
GCAGGTTA	-0.0925
AAATCCAG	0.249
GCGTAAAA	0.231
ATATATGC	0.224

Sequence	PBM E-score
GATCAACA	-0.0544
TAAATAGA	-0.0374
CAGCACAC	-0.173
GTACGTAA	0.312
AGGCAGAA	-0.0515
CGGCGATC	-0.086
AACGCGCG	0.265
ACTTTACC	0.149
CTTTTAAC	0.0122
CTCAAGAC	-0.133
CCTAGACC	-0.146
GCATAAAA	0.147
CTTATTCA	0.106
ATTGCAGG	0.073
TCACGTAA	0.359
TTAATTAA	0.0675
ATAGAGAT	0.166
ATGTAAGG	0.129
AGAGCCCA	-0.112
GGTAATTA	0.221
GGATTGGA	0.19
GAACGCAC	0.0357
CACGGATG	-0.164
GTATTAAA	0.141
TTAAAGAA	0.19
GAACTCGC	0.0628

Sequence	PBM E-score
CGTAATAC	0.318
ATGTACAA	0.0885
CAGAGTTA	-0.0557
CATGTAAC	0.0356
ATTGTTTA	0.0804
CTACGTAA	0.135
TGATATAA	0.108
ATAAAATG	0.276
GTATTTGA	0.137
AATATAAG	0.353
ATTATATG	0.221
CGTCGCTA	0.11
ATGTAATG	0.151
TAGCAACA	0.114
GCGATCGC	0.191
AAGGTGCG	-0.131
GCGCGTAA	0.23
ATGAAAAT	0.209
CTTACGAA	0.259
GAACGCTC	-0.11
GATATGCC	-0.0864
GTACTAAA	0.21
GATCAGAC	-0.0877
TCATATGA	0.317
CATTACTC	0.221
GAGTAATC	0.103

Sequence	PBM E-score
GTCGCGAC	0.324
AGTAATTG	0.164
CAAATCCA	0.151
CCATCTAG	-0.112
TCCTTCAA	0.026
TATTAACA	0.23
CTAGTAAA	0.0933
ACAGATGG	0.00201
CCAACATA	0.305
TTTACAAA	0.262
ACGATCAA	0.0848
ATAAATAC	0.325
AACACGAT	0.0988
AGAATGCC	-0.00977
ACGCACGA	0.131
GGACTGTA	-0.0642
ATATATGG	0.259
GGTTATTA	0.158
AAATTATG	0.208
ACTTCCGG	0.0969
CCATTGTC	0.0818

Source: the supplement of paper PMC3334620
